From PubChem BioAssay
D1 ag – human D1 receptor agonism. HEK293 T-REx D1 cells, calcium flux, agonist mode. P21728. AID 504660. hit rate 1% among 360,000. activation, % at 2 µM; in the data active = activation above about 30%
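Inducible HEK293 T-REx D1 cells, force-coupled to calcium signalling, were plated at 4000 cells/well with tetracycline and held overnight at 30 C. After no-wash calcium dye loading, compound-evoked calcium rise over 180 s flagged agonists.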
DRD3 antagonist – blocks the human D3 dopamine receptor | P35462 | D3R cells, DiscoveRx beta-arrestin luminescence, antagonist mode; stronger effect = lower value | max response, negative = inhibition, % | hit rate 2.5% among 360,000 | AID 652054; in the data active = max response below about -50%; inconclusive = no clear call, values can overlap the other calls
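Cells plated overnight at 1500 cells/well, then exposed to library compounds with dopamine controls for 90 minutes at 37 degrees C. DiscoveRx reagent added for 30–60 minutes at room temperature; luminescence read, quantitative HTS format.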
D1 antagonist – human D1 dopamine receptor antagonism. AID 504652. hit rate 3.2% among 360,000. P21728. activity change, negative = inhibition, % at 10 µM. HEK293 TREx D1 cells, calcium flux, dopamine EC80; stronger effect = lower value; in the data active = activity change below about -30%
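HEK293 T-REx cells expressing inducible, force-coupled D1 receptor; no-wash Ca dye, 30–90 min RT. Cmpd → 180 s read at 1 Hz → EC80 DA → 180 s read.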
D1 PAM – human D1 dopamine receptor positive modulation; P21728; HEK293 TREx D1 cells, calcium flux, dopamine EC20 potentiation; potentiation, % at 10 µM; hit rate 0.036% among 360,000; in the data active = potentiation above about 30%
ERG-DNA inh – inhibitors of human ERG Ets domain-DNA interaction. P11308. fluorescence polarization, His-ERG Ets domain / labelled DNA. Potency, µM (top dose mostly 76.9 µM), actives largely listed as inhibitors. hit rate 0.028% among 370,000; active = well fitted inhibition curve with a large enough effect in the polarisation, with a control signal flat; inconclusive = small, poorly fitted or top-dose-only effect, or effect the other way, or a change in a side signal; inactive = no such curve, though single readings can be large or run the other way; the % refers to the polarisation;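 note: polarization taken with two DNA probes labelled with fluorescein and Texas red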
Target sequence (P11308 whole entry, looked up, the tested form may be a part): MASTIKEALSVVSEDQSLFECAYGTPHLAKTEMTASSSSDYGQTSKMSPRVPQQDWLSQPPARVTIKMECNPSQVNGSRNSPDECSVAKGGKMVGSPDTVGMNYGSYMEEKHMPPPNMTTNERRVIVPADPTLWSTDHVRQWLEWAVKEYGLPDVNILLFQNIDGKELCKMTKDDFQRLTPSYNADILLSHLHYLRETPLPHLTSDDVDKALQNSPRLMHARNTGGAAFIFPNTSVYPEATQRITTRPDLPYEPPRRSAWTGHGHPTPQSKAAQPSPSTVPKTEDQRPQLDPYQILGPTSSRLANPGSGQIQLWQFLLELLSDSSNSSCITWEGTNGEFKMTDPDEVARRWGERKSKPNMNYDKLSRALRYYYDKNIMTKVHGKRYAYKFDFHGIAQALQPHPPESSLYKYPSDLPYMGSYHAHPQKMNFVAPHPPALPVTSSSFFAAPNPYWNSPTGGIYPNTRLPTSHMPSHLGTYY
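His-tagged ERG Ets domain (1 uM in the protein solution; 300mM KCl, 50mM Tris-HCl, 1mM EDTA, 1mM DTT, pH 7.5) received compound, then a probe mix of 5 nM fluorescein-DNA and 100nM Texas-615-DNA. Fluorescence polarization was read for both dyes.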
D3 ag – activates the human D3 dopamine receptor; D3R DiscoveRx beta-arrestin cells, luminescence, 90 min; max activation, %; hit rate 0.58% among 410,000; AID 652048; in the data active = max activation above about 30%
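Agonist mode: compounds and dopamine controls were applied to plated cells for 90 min at 37 degrees C after an overnight attachment at 1500 cells/well. Luminescent read-out followed 30 - 60 minutes at room temperature with DiscoveRx detection reagent.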
Hits are given with their value; . = inactive; ? = inconclusive; / = no result shown; ! = not active in a repeat. Most compounds without a hit are left out; they make up all but 6.1% or so of the library.

SMILES	D1 ag	DRD3 antagonist	D1 antagonist	D1 PAM	ERG-DNA inh	D3 ag
CCCn1c(N)c(N2CCCCC2)c(=O)n(CC(=O)Nc2ccc(OC(F)(F)F)cc2)c1=O	.	.	-30	.	.	.
Cc1n[nH]c(=O)c2c(NC(=O)COC(=O)c3cccc(OC(F)F)c3)oc(C)c12	.	.	.	.	.	.
CCOC(=O)c1c(C)[nH]c(C2=NNC(=Nc3ccccc3)SC2)c1C	.	.	.	.	.	.
CCCCCC(=O)Nc1cccc(C2=NOC3(C2)C[C@@H](C(N)=O)N(C(=O)c2cc([N+](=O)[O-])cc([N+](=O)[O-])c2)C3)c1 (stereo not given in full)	.	.	.	.	.	.
COc1ccc(-c2nc(NC(=O)c3c(C)noc3C)sc2C)cc1	.	.	.	.	.	.
Cc1cc(Br)cc(C)c1OCC(=O)NNC(=O)c1cccs1	.	.	-36.7	.	.	.
Cc1cc(C)n(-c2nc3ccccc3c(=O)n2OCc2ccc(Cl)cc2)n1	.	.	.	.	.	.
CN(C)S(=O)(=O)c1cc(NC(=O)COC(=O)CCSc2ccc(Cl)cc2)ccc1Cl	.	.	-43	.	.	.
C=C(C)[C@@H]1CC=C(CN2CCC(N3CCC(C(=O)N4CCCC4)CC3)CC2)CC1	.	.	.	.	.	.
CCC(C)Nc1nc2c(C)cccn2c(=O)c1C=Nc1ccc(OC)cc1 (stereo not given)	.	.	.	.	.	.
C=CCn1c(C)csc1=Nc1ccccc1C	.	.	.	.	.	.
c1ccc(OCCOCCN2CCc3ccccc3C2)cc1	.	-111	.	.	.	.
Cc1c(Cl)c([N+](=O)[O-])nn1CCCC(=O)Nc1cccc(Cl)c1	.	.	-32.0	.	/	.
CCCN(CCC)S(=O)(=O)c1ccc(C(=O)OCCN2C(=O)c3cccc4c(N5CCOCC5)ccc(c34)C2=O)cc1	113	.	.	.	/	.
CCc1ccccc1-n1nnc(-c2nsc(NC(=O)c3ccc(C)c(C)c3)n2)c1C	.	/	.	.	.	.
COc1ccccc1NC(=O)CN(c1ccc(C)cc1)S(=O)(=O)c1c(C)n[nH]c1C	.	.	-54	.	.	.
Fc1ccccc1COc1ccc(Br)cc1CNCc1cccnc1	.	?	.	.	.	.
CCCOc1ccc(C(=O)CCC(=O)Nc2ccc(N3CCN(C)CC3)cc2)cc1	.	.	-79	.	.	.
Cc1ccc2oc3c(c(=O)c2c1)C(c1ccc(F)cc1)N(CCCN1CCOCC1)C3=O (stereo not given)	.	/	.	.	/	/
CC(=O)OCC(=O)c1ccc2ccn(C(C)=O)c2c1	.	.	.	.	.	.
Cc1sc2nc(C)n(/N=C/c3ccccc3O)c(=O)c2c1C	.	.	.	.	.	35
O=C(O)Cn1cc(CN2CCOCC2)c2ccccc21	.	.	.	.	.	.
Cc1ccc(-c2nc(N/N=C/c3ccccc3[N+](=O)[O-])c3ccccc3n2)cc1	.	.	.	.	.	45
CCCCN(CC)CCNC(=O)CCn1cnc2onc(-c3ccc(F)cc3)c2c1=O	32	/	.	.	.	.
CCCCN(C(=O)c1cc2ccccc2o1)c1c(N)n(CCCC)c(=O)[nH]c1=O	.	.	.	.	.	.
SMILES	D1 ag	DRD3 antagonist	D1 antagonist	D1 PAM	ERG-DNA inh	D3 ag
CCCCC1=CC2=C(c3ccco3)C(=O)C(C)(OC(=O)c3ccc(OC)cc3)C(=O)C2=CN1CCOC (stereo not given)	.	.	.	.	.	.
O=C(NC1CC2CCCC(C1)N2S(=O)(=O)c1ccccc1)c1ccco1 (stereo not given)	.	.	.	.	/	.
COc1cc(C(=O)OCC(=O)N2CCCC2)cc(OC)c1OC	.	.	-42	.	.	.
COCCN(C(=O)CSc1n[nH]c(-c2ccccc2)n1)c1c(N)n(Cc2ccccc2)c(=O)[nH]c1=O	.	.	.	.	.	.
O=C(N/N=C/c1cc2c3c(c1O)CCCN3CCC2)c1ccccc1O	31	.	.	.	?	.
CN(C)CCO/N=C(\c1ccc(Br)cc1)c1cccnc1	/	?	/	/	.	.
COc1cc(CNCCN2CCOCC2)ccc1OCc1ccc(Cl)cc1Cl	.	-64	.	.	.	.
O=C(Nc1cccc(C(F)(F)F)c1)C1CCN(S(=O)(=O)c2ccc(N3CCCC3=O)cc2)CC1	.	.	-47	.	.	.
O=C(Oc1cc(=O)oc2c1c(=O)n1c3c(cccc23)CC1)c1ccccc1	.	.	-38	.	.	.
Cc1cccc(NC(=O)c2cnn(-c3ccc(F)cc3)c2C2CCNCC2)c1C	.	.	.	.	.	.
O=C(CSc1nc2ncccc2[nH]1)NCCc1ccccc1	.	.	-39	.	.	.
O=C(CCN1CCOCC1)Nc1ccc(Cl)cc1	.	.	.	.	.	.
CC(C1CC2CCC1C2)n1c(COc2ccccc2F)nnc1SCC(N)=O (stereo not given)	89	.	.	.	.	.
CC1CCN(c2nc(-c3ccccc3O)nc3ccccc23)CC1	.	.	.	.	.	.
CC(=O)[C@@]1(O)CC[C@H]2[C@@H]3C[C@H](C)C4=CC(=O)C=C[C@]4(C)[C@@]3(F)[C@@H](O)C[C@@]21C	.	.	-59.3	.	.	.
CC1(c2ccc(OC(F)F)cc2)NC(=O)N(CC(=O)Nc2ccc(S(N)(=O)=O)cc2)C1=O (stereo not given)	.	.	.	.	.	.
CCC1Oc2ccccc2N(CC(=O)NCCC2=CCCCC2)C1=O (stereo not given)	.	.	-34	.	.	.
O=S(=O)(NCc1ccccc1)c1ccc(S(=O)(=O)N(Cc2ccccn2)Cc2ccco2)cc1	.	.	-34	.	/	.
Cc1ccc(-n2c3c(c(O)c(-c4ccccc4)c2=O)C(=O)CC(C)(C)C3)cc1	.	.	.	.	.	.
O=C(CCN=C1NS(=O)(=O)c2ccccc21)OCC(=O)c1ccccc1	.	.	.	.	.	.
O=C(Cc1ccccc1)N[C@@H]1c2ccccc2CC[C@@H]1OCc1ccccc1	/	-90	/	/	.	.
O=C(Nc1ccccc1-c1ccccc1)NC1CC2CCCC(C1)N2CCc1ccccc1 (stereo not given)	.	.	.	.	.	.
Cc1nc(Nc2ccc(S(N)(=O)=O)cc2)sc1C(=O)Nc1ccccc1	.	.	-54.8	.	.	.
